Shiga toxin inh – A qHTS for Small Molecule Inhibitors of Shiga Toxin; inhibition, % at 38.7 µM; Vero cells, Shiga toxin protein synthesis inhibition reporter; actives 9.2% (n = 290,000); in the data active means inhibition mostly above about 28%, no sharp cut-off; inactive means mostly below about 43%; further: 0% is about no effect
Pf growth 96h – Primary qHTS for delayed death inhibitors of the malarial parasite plastid, 96 hour incubation; P. falciparum luciferase reporter growth, 96 h; actives 6.9% (n = 320,000); Potency, µM (titrated, usually from 28.7 µM), inactives show at the top dose activity change, negative = inhibition, actives largely listed as inhibitors; further: potency means the concentration at half of the fitted maximal effect; on the % scale 0 is the no-effect control and ±100 the full control effect
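Plates of compound plus infected erythrocytes (2% hematocrit, 0.05% parasitemia final) incubate 96 hours, 37 C, 5% CO2. Detection reagent added; reduced luminescence from the parasites' luciferase reporter flags inhibition.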
CHX counter – Cycloheximide Counterscreen for Small Molecule Inhibitors of Shiga Toxin; cell reporter, cycloheximide protein synthesis inhibition counterscreen; max response, %; actives 12% (n = 300,000); in the data active means max response mostly above about 13%, no sharp cut-off; inactive means mostly below about 14%; further: read at 38.3 µM for the half of the compounds with a filed dose; 0% is about no effect
Pf growth 48h – Primary qHTS for delayed death inhibitors of the malarial parasite plastid, 48 hour incubation | P. falciparum luciferase growth in erythrocytes, 48 h | Potency, µM (top dose mostly 28.7 µM), inactives show at the highest dose activity change, negative = inhibition, most hits filed as inhibitors | actives 5.9% (n = 310,000) | AID 504832, 2011; further: potency means the concentration at half of the fitted maximal effect; on the % scale 0 is the no-effect control and ±100 the full control effect
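Here the parasites carry a stable luciferase gene and grow inside erythrocytes in Albumax-based RPMI medium with compound for one erythrocytic cycle. Activity is scored as loss of luminescent signal.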
SARS PLpro yeast – qHTS of Yeast-based Assay for SARS-CoV PLP. S. cerevisiae expressing SARS-CoV PLpro, growth rescue. Potency, µM (highest dose often 32.9 µM), for the others: top-dose activity, positive = growth rescue, actives largely listed as activators. actives 0.19% (n = 330,000); calls by dose curve; further: potency means the concentration at half of the fitted maximal effect; 0% is about no effect; nearly all actives have a fitted effect of over 55% in size
NS1 function inh – qHTS Assay for Inhibitors of Influenza NS1 Protein Function | AID 2326, 2010 | actives 0.4% (n = 270,000) | Potency, µM (highest dose often 46.1 µM), for inactives: top-dose activity, positive = more growth; calls by dose curve; further: potency means the concentration at half of the fitted maximal effect; actives are rising curves; nearly all actives have a fitted effect of over 50% in size
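A cell-based growth assay was used: compounds that relieve NS1-induced slow growth of budding yeast raise OD600. Assay medium was yeast nitrogen base with ammonium sulphate and -URA supplement, pH 6.0, with 2% galactose.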
* = called active by the depositor; ? = inconclusive; . = not tested or not shown; [ ] = another dose, or the depositor's remark. Only some compounds are listed: those with a hit (about 21% of all), similar ones and a draw of the others. Unless noted, the call rests on the fitted dose curve; in most records, active means well fitted inhibition curve with a large enough effect; inconclusive means small, poorly fitted or top-dose-only effect, or another doubt; inactive means no such curve, though single readings can be large or run the other way.

SMILES	Shiga toxin inh	Pf growth 96h	CHX counter	Pf growth 48h	SARS PLpro yeast	NS1 function inh
COc1ccc(NS(=O)(=O)c2c(C)cc(C)cc2C)cc1	-7.2	3.5%	4.2	-17.5%	-16.4%	-58.9%
CC(C)CCNC(=O)c1ccc(OC2CCN(S(=O)(=O)N(C)C)CC2)cc1	42.9	-28.4%	39.8*	-24.4%	-0.9%	-4.0%
COc1ccc(-c2nnc(SCC(=O)N(Cc3ccccc3)C(C)(C)C)o2)cc1OC	-11.5	.	2.1	11.7µM*	1.2%	-64.5%
O=C(Nc1cccc(O)c1)c1cc(-c2cccs2)on1	77.4*	22.3%	30.5*	243.9%	-32.2%	-39.8%
COc1ccccc1OCC(=O)OC/C(O)=C(\C#N)c1nc2ccccc2[nH]1	10.1	?	15.6*	19.6%	16.5%	?
Cc1cc(C)c(S(=O)(=O)N2CCOC2CNC(=O)C(=O)NCc2ccncc2)c(C)c1 (configuration not stated)	6.5	0.2%	-0.7	2.0%	1.2%	4.9%
CC(C)Nc1nc(NC(C)C)nc(SCCOC(=O)Nc2ccc(Cl)cc2Cl)n1	-5.7	0.5%	21.5*	-5.0%	-77.6%	-16.4%
COc1ccc(S(=O)(=O)N/N=C(/C)c2cccc(NC(=O)c3ccccc3Cl)c2)cc1	-6.3	48.9%	5.0	4.6%	-7.2%	-0.9%
CCOC(=O)Cc1csc(NC(=O)CCC(=O)O)n1	-9.6	-0.9%	5.4	-13.9%	0.9%	-1.0%
CCOC(=O)NCc1ccc(S(=O)(=O)Nc2ccccc2C)cc1	-10.0	13.1µM*	-2.5	.	-3.1%	-1.9%
CC1N(C)c2cc(NC(=O)c3cccs3)c(P(=O)(Nc3ccc([N+](=O)[O-])cc3)N3CCOCC3)cc2C1(C)C (configuration not stated)	-12.0	?	-1.2	13.1µM*	3.0%	13.8%
COc1cc(C(=O)NCC(c2ccccc2)N(C)C)ccc1OCC(=O)N1CCOCC1 (configuration not stated)	2.0	2.0%	0.2	-2.7%	-1.3%	.
CCO[C@H]1OC(C(=O)N2CCN(Cc3ccc4c(c3)OCO4)CC2)=C[C@@H](c2ccc3c(c2)OCO3)[C@@H]1CCCO	-3.0	13.1µM*	-1.4	5.86µM*	-0.1%	-7.3%
O=C(Nc1nc(-c2cccs2)cs1)C1=COCCO1	67.8*	446.3%	39.8*	114.8%	-47.0%	-17.7%
Cc1ccc(/C=C2\OC(=O)c3ccccc32)cc1	107.4*	-2.5%	52.9*	4.1%	4.9%	-17.2%
COc1ccc(OC)c(-c2cc(C(=O)N3CCN(c4ccccc4)CC3)no2)c1	-5.9	0.1%	7.3	.	0.8%	-57.9%
O=C(Cc1c(F)cccc1Cl)Nc1nccs1	-8.8	14.7µM*	1.5	5.8%	5.0%	20.6%
Cc1cc(-n2cnnn2)ccc1C(C)C	32.8	37.5%	23.4*	31.7%	-7.2%	.
Cc1ccccc1N(C(=O)Cn1nnc(-c2ccc(F)cc2)n1)C(C(=O)NC(C)(C)C)c1ccncc1 (configuration not stated)	18.6	-17.7%	8.8	37.4%	0.5%	6.4%
CON(C)C(=O)CC(CN(Cc1ccccc1)C(=O)OC(C)(C)C)c1ccc(Cl)cc1 (configuration not stated)	.	.	.	.	0.4%	.
COc1ccc(Cl)cc1NC(=O)C(C)OC(=O)Cn1cc(C(F)(F)F)ccc1=O (configuration not stated)	.	11.6%	.	-3.9%	0.4%	.
Cc1ccccc1OCC(O)CNC1CCC(NCC(O)COc2ccccc2C)CC1 (configuration not stated)	-22.3	3.7µM*	-11.9	0.928µM*	1.1%	0.8%
O=C(CC(c1ccccc1)c1ccco1)Nc1nccs1 (configuration not stated)	14.7	9.28µM*	8.5	10.4µM*	15.8%	-21.2%
CCCCNC(=O)c1cc2c(C)cc(C)cc2[nH]1	-1.0	-7.8%	1.9	?	-2.9%	-9.7%
COc1ccccc1OCC(=O)NCc1cccs1	37.2	95.1%	18.2	34.6%	10.4%	-11.1%
SMILES	Shiga toxin inh	Pf growth 96h	CHX counter	Pf growth 48h	SARS PLpro yeast	NS1 function inh
CCC(C)NC(=O)c1ccc(C(=O)c2ccccc2)cc1 (configuration not stated)	70.6*	-16.4%	40.3*	24.8%	2.7%	.
CC1(C)CC(=O)c2c(O)cc(OCC(=O)N3CCN(c4ccccc4)CC3)cc2O1	2.0	?	-4.3	1.7%	-10.4%	-5.5%
NC(N)=Nc1nc(C2COc3ccccc3O2)cs1 (configuration not stated)	75.0*	0.0%	37.2*	-54.2%	-2.3%	-3.5%
O=[N+]([O-])c1ccccc1COc1ccc(Cl)c2cccnc12	61.8*	16.5%	22.6*	162.4%	0.4%	-1.0%
CCOc1ccc(CCNC(=O)c2ccc3ccccc3n2)cc1OCC	52.7*	?	43.9*	?	-0.7%	-32.8%
COc1cc(N)c(Cl)cc1C(=O)OCC(=O)N1CCCC1	4.0	3.5%	-4.8	0.1%	-1.9%	-5.0%
CCCc1ccc(C(=O)NNC(=O)c2ccc(Br)cc2)cc1	-3.8	-7.7%	7.4	-1.5%	2.3%	13.4%
COc1ccccc1OCc1nc2ccccc2[nH]1	51.1*	.	52.1*	163.9%	2.1%	-14.1%
CC(=O)n1cc([C@@H]2C=C(C(=O)NCc3ccccc3)O[C@H](OCc3ccc(CO)cc3)C2)c2ccccc21	7.3	5.22µM*	3.8	11.7µM*	12.0%	13.6%
O=C(CCS(=O)(=O)c1ccc(Cl)cc1)Nc1nnc(-c2ccco2)o1	.	-15.0%	.	-16.1%	-0.8%	.
Cc1ccc(C)c(Nc2ncnc3nc[nH]c23)c1	-15.1	-17.0%	-6.6	.	-6.2%	-7.7%
Fc1ccc(F)c(C2=NNC(=Nc3ccccc3F)SC2)c1	149.7*	?	130.2*	?	-49.8%	-16.2%
OC(CNCCc1ccc(C(F)(F)F)cc1)COc1cccc2ccccc12 (configuration not stated)	-13.6	6.57µM*	-5.0	7.38µM*	-28.0%	-48.6%
Cc1ccc(Nc2c(-c3ccc(C)o3)nc3cnccn23)cc1	-13.3	0.738µM*	-0.7	.	-0.7%	-13.0%
O=C(CSc1nc2ccccc2o1)Nc1nncs1	12.6	15.4%	11.1	.	-10.7%	-8.4%
CCCC1CCC(c2ccc(C(N)=O)cc2)CC1 (configuration not stated)	-6.8	68.6%	-2.7	-1.0%	1.3%	-6.3%
Cc1ccnc(NC(=O)c2oc3ccccc3c2C)c1	.	3.7%	.	36.9%	-3.1%	.

Compound activity from PubChem.
